Among the test systems are HCT-15 colon; HT29 colon; SNB-75 CNS; SNB-19 CNS; U251 CNS; PC-3 prostate; SK-MEL-5 melanoma; UACC-62 melanoma; LOX IMVI melanoma; SK-MEL-28 melanoma; SK-MEL-2 melanoma; EKVX NSCLC; SN12C renal; UO-31 renal; TK-10 renal; ACHN renal; CAKI-1 renal; A498 renal; CCRF-CEM leukemia; MOLT-4 leukemia.
Holding throughout (test): NCI-60 one-dose screen, 48 h (100 = growth as untreated, 0 = no growth, -100 = all killed)
What all share (conditions): 10 µM unless noted

The panel holds about 83,000 compounds, 20% with a hit somewhere; the sample as a whole holds those more often.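 Assay: single dose, 48 h. Readout: percent growth (0 = no net growth; negative = cell death). Active: <10.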 Unmarked numbers belong to inactive results. The source made the active and inactive calls.

For the compound `COc1cc(/C=N/NC(=O)c2ccc(C(F)(F)F)nc2Nc2cc(Cl)ccc2C)cc(OC)c1OC`, the growth in the assay on HCT-15 colon was 104%; in the assay with HT29 colon it was 127%; with SNB-75 CNS it was 96%; in the assay on SNB-19 CNS, 75.4%; in the assay with U251 CNS, 87.4%; with PC-3 prostate it was 66.8%. The growth with SK-MEL-5 melanoma was 102%; with UACC-62 melanoma, 85%; in the assay with LOX IMVI melanoma, 102%; in the assay with SK-MEL-28 melanoma it was 99.5%; in the assay with SK-MEL-2 melanoma, 88.8%; with EKVX NSCLC it was 93.6%. The growth was 93.9% in the assay on SN12C renal; 103% in the assay with UO-31 renal; 119% in the assay on TK-10 renal; 104% in the assay on ACHN renal; 77.5% in the assay with CAKI-1 renal; 100% in the assay with A498 renal. The growth with CCRF-CEM leukemia is 51.5%; with MOLT-4 leukemia, 61.8%.
With `CCCCCN1C(=O)CCC1=O`, the growth in the assay on HCT-15 colon is 106%; in the assay with HT29 colon, 102%; in the assay on SNB-75 CNS, 98.6%; in the assay with SNB-19 CNS it was 101%; in the assay on U251 CNS it was 99%; in the assay on PC-3 prostate, 95.1%. For the same compound, the growth in the assay with SK-MEL-5 melanoma is 102%; with UACC-62 melanoma, 99.3%; with LOX IMVI melanoma, 102%; in the assay with SK-MEL-28 melanoma, 110%; in the assay on SK-MEL-2 melanoma, 103%; in the assay with EKVX NSCLC, 98.9%. Moreover, the growth with SN12C renal was 101%; in the assay on UO-31 renal it was 85.8%; in the assay on TK-10 renal, 106%; in the assay on ACHN renal, 104%; in the assay with CAKI-1 renal it was 91.8%; in the assay with A498 renal it was 106%. Also, the results for the growth in the assay with CCRF-CEM leukemia and in the assay with MOLT-4 leukemia were -52.3% (active) and 110%, respectively.
As to `Cc1cccc2nnc(-c3ccccc3)n12`, the growth with HCT-15 colon is 101%; in the assay with HT29 colon, 106%; in the assay on SNB-75 CNS, 107%; in the assay on SNB-19 CNS, 97.1%; in the assay on U251 CNS, 108%; in the assay on PC-3 prostate, 104%. Further, the growth is 110% with SK-MEL-5 melanoma; 99.6% with UACC-62 melanoma; 99.4% with LOX IMVI melanoma; 112% with SK-MEL-28 melanoma; 99.1% in the assay with SK-MEL-2 melanoma; 103% in the assay with EKVX NSCLC. Also, the growth in the assay with SN12C renal was 93.7%; in the assay on UO-31 renal, 85.1%; in the assay on TK-10 renal, 98.1%; with ACHN renal, 105%; in the assay on CAKI-1 renal it was 105%; in the assay with A498 renal, 96%. Besides, the growth in the assay on CCRF-CEM leukemia is 99.3%; in the assay with MOLT-4 leukemia, 93.2%.
On to `COC(=O)C1CCN(S(=O)(=O)c2ccc(-c3ccccc3)cc2)CC1`, for which the growth with HCT-15 colon is 110%; in the assay with HT29 colon, 109%; with SNB-75 CNS it was 87.8%; with SNB-19 CNS, 98.5%; in the assay with U251 CNS it was 111%; in the assay on PC-3 prostate, 90.3%. Besides, the growth is 107% in the assay with SK-MEL-5 melanoma; 98.2% in the assay on UACC-62 melanoma; 107% in the assay with LOX IMVI melanoma; 105% in the assay on SK-MEL-28 melanoma; 8.48% (active) with SK-MEL-2 melanoma; 108% with EKVX NSCLC. Besides, the growth in the assay on SN12C renal is 105%; in the assay on UO-31 renal it was 97.1%; in the assay on TK-10 renal it was 122%; in the assay with ACHN renal it was 110%; with CAKI-1 renal it was 99.8%; in the assay on A498 renal, 125%. Moreover, the results for the growth in the assay on CCRF-CEM leukemia and with MOLT-4 leukemia were 138% and 161%, respectively.
Regarding `O=C(O)C1C(c2ccccc2)c2ccccc2C(O)C1CO` (centres undefined), the growth in the assay with HCT-15 colon was 98.2%; in the assay with HT29 colon, 106%; in the assay with SNB-75 CNS, 80.7%; in the assay on SNB-19 CNS, 99.8%; in the assay with U251 CNS, 105%; in the assay with PC-3 prostate it was 91.5%. Also, the growth was 107% in the assay with SK-MEL-5 melanoma; 95.3% with UACC-62 melanoma; 103% with LOX IMVI melanoma; 111% with SK-MEL-28 melanoma; 98.7% in the assay with SK-MEL-2 melanoma; 119% in the assay with EKVX NSCLC. In addition, the growth in the assay with SN12C renal is 98.1%; with UO-31 renal, 78.2%; in the assay on TK-10 renal, 102%; in the assay with ACHN renal, 97.3%; in the assay on CAKI-1 renal, 112%; in the assay with CCRF-CEM leukemia, 92.9%. For the same compound, in the assay with MOLT-4 leukemia, the growth is 104%.
As for `Cc1nn(-c2ccccc2)cc1/C=C1\SC(N2CCCCC2)=NC1=O`, the growth is 22% in the assay on HCT-15 colon; 55.4% in the assay with HT29 colon; 102% in the assay on SNB-75 CNS; 82.5% in the assay on SNB-19 CNS; 79.4% with U251 CNS; 71% with PC-3 prostate. The growth in the assay on SK-MEL-5 melanoma is 68.8%; in the assay on UACC-62 melanoma it was 78.4%; with LOX IMVI melanoma, 68.1%; in the assay with SK-MEL-28 melanoma, 108%; in the assay on SK-MEL-2 melanoma, 94%; in the assay with EKVX NSCLC, 94.2%. Also, the growth is 93% with SN12C renal; 65.1% in the assay with UO-31 renal; 78.5% with TK-10 renal; 74.7% with ACHN renal; 39.8% in the assay with CAKI-1 renal; 71.3% in the assay on A498 renal. Besides, the growth is 43.6% in the assay with CCRF-CEM leukemia and 58.6% in the assay with MOLT-4 leukemia.
Take `Cc1ccc2nc(SCC(=O)Nc3ccc(-c4nc5ccccc5s4)c(Cl)c3)[nH]c2c1`: the growth in the assay with HCT-15 colon is 101%; with HT29 colon, 106%; with SNB-75 CNS it was 94.6%; in the assay on SNB-19 CNS, 102%; with U251 CNS it was 105%; in the assay on PC-3 prostate it was 107%. The growth in the assay on SK-MEL-5 melanoma was 102%; in the assay on UACC-62 melanoma, 90.3%; with LOX IMVI melanoma, 107%; in the assay with SK-MEL-28 melanoma, 118%; in the assay on SK-MEL-2 melanoma it was 105%; in the assay on EKVX NSCLC it was 119%. For the same compound, the growth in the assay on SN12C renal was 107%; in the assay with UO-31 renal, 95%; in the assay with TK-10 renal, 109%; in the assay on ACHN renal it was 106%; with CAKI-1 renal, 105%; in the assay on A498 renal, 105%. In addition, the figures for the growth in the assay with CCRF-CEM leukemia and in the assay with MOLT-4 leukemia were 103% and 99.8%, respectively.
Take `Cc1ccc2c(c1)C(=O)/C(=C\Nc1ccc(C(N)=O)cc1)C(O)O2` (centres undefined): the growth in the assay on HCT-15 colon was 85.9%; in the assay with HT29 colon it was 105%; with SNB-75 CNS, 74.8%; in the assay on SNB-19 CNS it was 106%; in the assay with U251 CNS it was 85.6%; in the assay with PC-3 prostate, 76.4%. Besides, the growth is 104% in the assay with SK-MEL-5 melanoma; 106% in the assay with UACC-62 melanoma; 85.3% with LOX IMVI melanoma; 99.8% in the assay with SK-MEL-28 melanoma; 77.4% in the assay on SK-MEL-2 melanoma; 97.8% in the assay on EKVX NSCLC. The growth was 136% with SN12C renal; 79.3% in the assay on UO-31 renal; 120% in the assay with TK-10 renal; 104% in the assay on ACHN renal; 82.3% in the assay on CAKI-1 renal; 115% with A498 renal. In addition, the growth was 78.3% in the assay with CCRF-CEM leukemia and 80.6% in the assay on MOLT-4 leukemia.
